Assay results published in the OligoGym collection.

Biological target: PLEKHA8
Assay: pooled miR-30 sensor sort-seq; sequence = guide strand
Conditions: shRNA
Note: reference of the scale not given here.

| Sequence | sensor-assay potency score (higher = more potent) |
| --- | --- |
| TAGGGCTGTCTGGATATCCTTC | -0.391 |
| TAATAGGACAATATTCCCCCAC | -0.473 |
| TTCAGCAAACTCTTTCTCCTTC | 0.589 |
| ATTATCTACAGAATGAACTTGA | 1.24 |
| TTCACAAGTGCTCAACTCCATT | -1.47 |
| TATCTACAGAATGAACTTGAAT | -1.22 |
| TTGAATTTCACAGACTGCCATT | -0.888 |
| ATTTCCAACAAGATCCATCTTA | 0.673 |
| TTTCCAACAAGATCCATCTTAA | -0.407 |
| TTCCATTCCATCTTCCTTCCTT | 0.675 |
| TAATATTTCCAACAAGATCCAT | -0.589 |
| AATATTTCCAACAAGATCCATC | -1.17 |

Biological target: PLEKHB1
Assay: as above
Conditions: shRNA

| Sequence | sensor-assay potency score (higher = more potent) |
| --- | --- |
| TGAAGTGGATGAGCACACGGTC | -1.12 |
| TAGTAGTCTTGGTACGGGCTGT | -0.059 |
| TATGTCACGGACATTGAAGTGG | -0.329 |
| TTGAAGTGGATGAGCACACGGT | -0.311 |
| TCTCATCGTGGTAGTATCCCAG | -0.247 |
| TCTGTCTCCACAGCCAGCCGCC | -1.23 |
| TCATCCTTGGTCTCCGCACAGA | -1.23 |
| TTCCCGTAGGTTCACAGTCAGC | -1.99 |
| TAGGGCATCATCCTTGGTCTCC | -0.411 |
| TCGTAGTAGTCTTGGTACGGGC | -1.27 |
| TAGGGCGGTCCGTAGTAGCTGC | -0.166 |
| TAGTAGCTGCGGACATACGTGG | -1.12 |

Biological target: PLEKHJ1
Assay: as above
Conditions: shRNA

| Sequence | sensor-assay potency score (higher = more potent) |
| --- | --- |
| TTCCTGTAGAAGATGAGGCTTC | 0.247 |
| TTTATTTGAACAGAACAAGCAC | 0.502 |
| TTTGAACAGAACAAGCACCCTG | 0.823 |
| TTCGTTCCTGTAGAAGATGAGG | -0.827 |
| TTATTTGAACAGAACAAGCACC | -0.886 |
| TTGAACAGAACAAGCACCCTGG | 0.692 |
| TCAGGGTCCTCAATGAAGCTGA | -0.114 |
| TGTACATTCATTCAGCACGGGG | -1.25 |
| TAGAAGATGAGGCTTCTCCGCA | -0.0375 |
| TATGCCGAACTGTTCCAGGGGG | -0.541 |
| ATGAACTCGTAGCTGGCCCGAC | -0.947 |
| TGACACTGCTCCTCGCTGCTGC | -0.0748 |

Biological target: PLEKHN1
Assay: as above
Conditions: shRNA

| Sequence | sensor-assay potency score (higher = more potent) |
| --- | --- |
| TCCAGGTCCAGGATGTCCGTGC | -1.12 |
| TTGAACACACTCAGGAATGGCT | -0.516 |
| TGACCGTAGTCCTCGTAGCTGG | -1.04 |
| TAGTGGAAGAGCTTGTTGGCGG | -0.587 |
